CCHF vOTU inh-1 = blocks the CCHF virus ovarian tumor domain protease. CCHFV vOTU protease, Pep-AMC fluorescence. inhibition, % at 11.5 µM. 0.55% of 370,000 active
Sa ugtP lethal = kills S. aureus RN4220 lacking UgtP. AID 1259309. growth inhibition, % (no concentration beside the values). S. aureus RN4220 ugtP deletion, OD600 growth, 16 h. 0.54% of 330,000 active; in the data active = growth inhibition above about 68%
Mtb hypoxia rep = Mtb hypoxia fluorescent reporter inhibition | M. tuberculosis hypoxia-regulated fluorescent reporter, fluorescence | fluorescence inhibition, % (no concentration beside the values) | 0.1% of 300,000 active; in the data active = fluorescence inhibition mostly above about 23%, no sharp cut-off; inactive = mostly below about 17%
RN4220 kill = S. aureus RN4220 growth inhibition | 0.33% of 330,000 active | inhibition, % (no concentration beside the values) | OD600, 16 h; in the data active = inhibition above about 85%
PriA SSB inh = inhibitors of Klebsiella pneumoniae PriA binding to SSB C-terminal tail; AlphaScreen SSBct-PriA binding, biotinylated peptide; inhibition, % at 33 µM; 0.6% of 430,000 active; in the data active = inhibition mostly above about 37%, no sharp cut-off; inactive = mostly below about 20%
CCHF vOTU inh-2 = CCHFV vOTU protease inhibition, confirmation | 17% of 1,900 active | inhibition, % at 11.5 µM | Recombinant CCHFV vOTU, Pep-AMC fluorescence | shares compounds with CCHF vOTU inh-1
A number is an active result. Only some compounds are listed: those with a hit (about 1.4% of all), similar ones and a draw of the others. Cut-off read from the data, not from the text of the source, unless noted: active = inhibition above about 30%; inactive = the rest.

Screening O=C1C(N2CCOCC2)=C(n2nnc3ccccc32)C(=O)c2ccccc21 returned CCHF vOTU inh-1 104, Sa ugtP lethal inactive, RN4220 kill inactive, PriA SSB inh inactive and CCHF vOTU inh-2 98.
`CC(C)N(CC#CCNC(=O)Nc1ccccc1C(F)(F)F)C(C)C` gave PriA SSB inh inactive.
For Cn1nc(CN(C(=O)c2ccsc2)C2CCCC2)cc1C1CC1 the results were PriA SSB inh inactive.
CC[C@H](C)C=C(C)/C=C/C1=CC2=C(Cl)C(=O)[C@@](C)(OC(C)=O)C(=O)C2=CO1 was read as Sa ugtP lethal inactive, RN4220 kill inactive and PriA SSB inh inactive.
Cc1ncn(CC(=O)N2CCC[C@H](Cc3nc(-c4cnccn4)no3)C2)c(=O)c1C was read as PriA SSB inh inactive.
CCOC(=O)/C=C(\C)Sc1cc(O)c2ccccc2c1O was read as CCHF vOTU inh-1 111, Sa ugtP lethal 93, Mtb hypoxia rep inactive, RN4220 kill 97, PriA SSB inh inactive and CCHF vOTU inh-2 98.
Screening COc1nccnc1NS(=O)(=O)c1ccc(NC(=S)NC(=O)/C=C/c2ccc(F)cc2)cc1 returned CCHF vOTU inh-1 38, Sa ugtP lethal inactive, Mtb hypoxia rep inactive, RN4220 kill inactive, PriA SSB inh inactive and CCHF vOTU inh-2 inactive.
For COc1ccc(-c2csc(CN3CCN(C(=O)Cc4ccc(F)cc4)CC3)n2)cc1 the results were PriA SSB inh inactive.
CCC(=NNC(=O)c1c[nH]c2ccccc12)c1cccs1 was read as Sa ugtP lethal inactive, Mtb hypoxia rep inactive, RN4220 kill inactive and PriA SSB inh inactive.
`Cc1cc(C(=O)N/N=C/c2ccc([N+](=O)[O-])s2)c2ccccc2n1` gave CCHF vOTU inh-1 31 and CCHF vOTU inh-2 inactive.
Screening O=S(=O)(O)c1cc(Cl)cc(N=Nc2ccc(O)cc2O)c1O returned CCHF vOTU inh-1 31, PriA SSB inh inactive and CCHF vOTU inh-2 inactive.
Screening Cc1ccc(S(=O)(=O)N2[C@@H](c3ccc(C(C)(C)C)cc3)C(C(=O)O)=CC[C@H]2c2cccc(Cl)c2)cc1 returned CCHF vOTU inh-1 38, Sa ugtP lethal inactive, Mtb hypoxia rep inactive, RN4220 kill inactive, PriA SSB inh inactive and CCHF vOTU inh-2 inactive.
O=C(CCNC(=O)c1ccc(Br)cc1)NC1CCCCCC1 was read as CCHF vOTU inh-1 36.7, Sa ugtP lethal inactive, Mtb hypoxia rep inactive, RN4220 kill inactive, PriA SSB inh inactive and CCHF vOTU inh-2 inactive.
For COc1cc(CNCc2ccccc2)c(Br)cc1OC1CCCC1 the results were CCHF vOTU inh-1 31, Sa ugtP lethal inactive, Mtb hypoxia rep inactive, RN4220 kill inactive, PriA SSB inh inactive and CCHF vOTU inh-2 inactive.
`CC=CC1=CC(=O)CC(c2ccc(OC)c(OC)c2)C1` (centres undefined) gave Sa ugtP lethal inactive, Mtb hypoxia rep inactive and RN4220 kill inactive.
Screening CCCCCCCCN1C(=O)[C@H](CC(=O)N2CCSCC2)C[C@@]2(C(=O)OCC)CCCC=C12 returned CCHF vOTU inh-1 39 and CCHF vOTU inh-2 inactive.
For COc1cccc(C(=O)Nc2nnc(-c3ccc(F)cc3)o2)c1 the results were CCHF vOTU inh-1 inactive, Sa ugtP lethal inactive, Mtb hypoxia rep inactive, RN4220 kill inactive and PriA SSB inh inactive.
`CCc1ccc(/C=c2\s/c(=C\C(=O)C(C)(C)C)[nH]c2=O)cc1` gave CCHF vOTU inh-1 36 and CCHF vOTU inh-2 inactive.
CCc1ccc([C@@H]2C[C@H]3[C@@H](CN2S(=O)(=O)c2ccc(C)cc2)C(=O)C[C@@H](c2ccc(C)cc2)N3S(=O)(=O)c2ccc(C)cc2)cc1 was read as CCHF vOTU inh-1 34 and CCHF vOTU inh-2 inactive.
Cc1ccc2c(c1)C(=O)C(=O)N2c1ccc(Cl)cc1 was read as CCHF vOTU inh-1 inactive and PriA SSB inh inactive.
`COC(=O)[C@@]12C[C@@H](CC(=O)NCCCCc3ccccc3)C(=O)N(Cc3cccc4ccccc34)C1=CCC(C)(C)C2` gave CCHF vOTU inh-1 30 and CCHF vOTU inh-2 inactive.
C/C(C=NNC(=O)c1cc(-c2ccccc2)nc2ccccc12)=C\c1ccco1 was read as Sa ugtP lethal inactive, Mtb hypoxia rep inactive, RN4220 kill inactive and PriA SSB inh inactive.
For CCCC(=O)Nc1nc(C)c(-c2csc(Nc3cc(OC)ccc3OC)n2)s1 the results were CCHF vOTU inh-1 inactive, Sa ugtP lethal inactive, Mtb hypoxia rep inactive, RN4220 kill inactive and PriA SSB inh inactive.

Bioassay records: PubChem, several laboratories
